Laboratory results taken from PubChem BioAssay (Tox21).
Results filed as inconclusive are left out. Where a call stands in place of a potency, no number is given. Unmarked numbers belong to inactive results. Activity calls are given as the source filed them. Unless noted, calls follow the shape of the dose curve; as a rule, active = well fitted curve in the direction sought with a large enough effect in the repeat runs; inconclusive = weak or mixed curves; inactive = no such curve, though single readings can be large; an effect the other way counts as inactive or inconclusive.

Assays:
[1] = qHTS assay to identify small molecule antagonists of the estrogen related receptor (ERR) signaling pathway - cell viability counter screen (AID 1224818);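 also: series mostly up to about 46 µM; viability measured after 17.5 h of compound exposure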
Method in brief: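 ERR reporter cells plated 6 h at 37 C/5% CO2, then compounds in DMSO pin-transferred and incubated 17.5 h at 37 C. Viability read as CellTiter-Fluor fluorescence after 30 min at 37 C.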

[2] = qHTS assay to identify small molecule antagonists of the estrogen related receptor (ERR) signaling pathway (AID 1224819; also: nearly all actives have a fitted effect of over 50% in size; also: potency is read from the fitted curve at half-maximal effect)
Method in brief: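 ERR reporter cells were plated at 2,000 cells/well and left 6 h at 37 C/5% CO2 before pin-tool transfer of compounds in DMSO. After 18 h at 37 C, One-Glo was added and luminescence was read 30 min later at room temperature.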

[3] = qHTS assay to identify small molecule agonists of the estrogen related receptor signaling pathway with the pleiotropic PPARgamma coactivator (PGC) (AID 1224823)
Method in brief: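 Cell-based luciferase assay in the NTP-supplied PGC/ERR line, 2,000 cells/well; 18 h compound exposure at 37 C, luminescence after One-Glo.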

[4] = qHTS assay to identify small molecule agonists of the estrogen related receptor (ERR) signaling pathway (AID 1224820)
Method in brief: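 Quantitative HTS of the LOPAC library used NTP ERR reporter cells treated 18 h at 37 C. Signal is luminescence after One-Glo addition and a 30 min room-temperature incubation.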

[5] = tested on: estrogen-related receptor alpha (ERRalpha) with PGC-1alpha coactivator, human; experiment: qHTS assay to identify small molecule antagonists of the estrogen related receptor signaling pathway with the pleiotropic PPARgamma coactivator (PGC) (AID 1224821; calls by dose curve;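 also: series mostly up to about 46 µM; lower luminescence signal means antagonism of PGC/ERR signalling; nearly all actives have a fitted effect of over 50% in size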)
Method in brief: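 Quantitative HTS for antagonism: PGC/ERR cells received compounds after 6 h attachment and were incubated 18 h at 37 C, with luminescence (One-Glo) as the endpoint.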

[6] = qHTS assay to identify small molecule antagonists of the estrogen related receptor signaling pathway with the pleiotropic PPARgamma coactivator (PGC) cell viability counter screen (AID 1224822; also: series mostly up to about 46 µM)
Method in brief: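 PGC/ERR cells were seeded at 2,000 cells/well, rested 6 h at 37 C/5% CO2, then given compounds in DMSO by pin tool and incubated 17.5 h at 37 C. Viability came from CellTiter-Fluor fluorescence after 30 min.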

Row | SMILES | Potency [1] | Potency [2] | Potency [3] | Potency [4] | Potency [5] | Potency [6]
1 | CCCN1CCc2cccc3c2[C@H]1Cc1ccc(O)c(O)c1-3 | inactive | inactive | inactive | – | – | –
2 | NC(=O)COc1c(F)cc(SCCNS(=O)(=O)c2ccccc2)cc1F | inactive | – | inactive | inactive | inactive | inactive
3 | Nc1ccc(CCN2CCN(c3cccc(C(F)(F)F)c3)CC2)cc1 | inactive | 13.9 µM (active) | inactive | – | inactive | inactive
4 | C[N+]1(C)C2CC(OC(=O)[C@H](CO)c3ccccc3)CC1C1OC12 (stereo not given in full) | inactive | – | – | – | – | inactive
5 | Nc1cc2c(ncn2CCOCP(=O)(O)O)c(=O)[nH]1 | inactive | – | inactive | – | inactive | inactive
6 | CN1CCC[C@@H]1Cc1c[nH]c2ccc(Nc3ncccc3[N+](=O)[O-])cc12 | – | inactive | – | inactive | inactive | –
7 | NC1CC1c1ccccc1 (stereo not given) | inactive | – | – | – | – | inactive
8 | NC(Cc1cc(O)c(O)cc1O)C(=O)O (stereo not given) | inactive | – | inactive | inactive | inactive | inactive
9 | Oc1ccc2c3c1O[C@H]1c4oc5ccccc5c4C[C@@]4(O)C(C2)N(CC2CC2)CCC314 (stereo not given in full) | inactive | – | inactive | – | inactive | inactive
10 | CN1C2CCC1CC(OC(=O)c1cc(Cl)cc(Cl)c1)C2 (stereo not given) | inactive | – | – | – | – | inactive
11 | N#C/C(=C/c1ccc(O)c(O)c1)C(N)=S | inactive | – | inactive | inactive | inactive | inactive
12 | CO[C@H]1CC=C2CCN3CCC4=C(CC(=O)OC4)[C@]23C1 | inactive | – | – | – | – | inactive
13 | O=C(NC1CN2CCC1CC2)c1cc2ccoc2cn1 (stereo not given) | inactive | – | – | – | – | inactive
14 | C[N+]1(C)C2CCC1CC(OC(=O)C(CO)c1ccccc1)C2 (stereo not given) | inactive | – | – | – | – | inactive
15 | NC(C(=O)O)c1cc(=O)[nH]o1 (stereo not given) | inactive | inactive | inactive | – | inactive | inactive
16 | Cc1o[nH]c(=O)c1CC(N)C(=O)O (stereo not given) | inactive | – | – | – | – | inactive
17 | CC[C@@H]1C(=O)OC[C@@H]1Cc1cncn1C | inactive | – | – | – | – | inactive
